Results from PubChem BioAssay (NCATS).
Inconclusive results are not listed. The source made the active and inactive calls. The call rests on the fitted dose curve; in most records, active means well fitted inhibition curve with a large enough effect; inconclusive means small, poorly fitted or top-dose-only effect; inactive means flat fitted curve, though single readings scatter.

Key:
Experiment in all cases: qHTS profiling for inhibitors of Plasmodium falciparum proliferation (AID 504749); further: nearly all actives have a fitted effect of over 60% in size
Conditions in all cases: P. falciparum in erythrocytes, SYBR Green DNA, 72 h; series mostly up to 28.7 µM
CP238 = test system: CP238
In short: (§1)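 Fluorescence of SYBR Green-bound parasite DNA, read at 485/535 nm, served as the growth measure. Infected erythrocytes were cultured with compound 72 h; artemisinin (0.29 uM) and DMSO wells defined the normalization range.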

CP247 = test system: CP247
In short: as §1

CP250 = test system: CP250
In short: as §1

CP252 = test system: CP252
In short: as §1

CP256 = test system: CP256
In short: as §1

CP260 = test system: CP260
In short: as §1

CP262 = test system: CP262
In short: as §1

CP265 = test system: CP265
In short: as §1

CP266 = test system: CP266
In short: as §1

CP268 = test system: CP268
In short: as §1

CP269 = test system: CP269
In short: as §1

CP286 = test system: CP286
In short: as §1

CP291 = test system: CP291
In short: as §1

CP297 = test system: CP297
In short: as §1

CP305 = test system: CP305
In short: as §1

CP315 = test system: CP315
In short: as §1

CP325 = test system: CP325
In short: as §1

CP329 = test system: CP329
In short: as §1

CP335 = test system: CP335
In short: as §1

DFO2036 = test system: DFO2036
In short: as §1

Measured: Potency
Potency means the concentration at half of the fitted maximal effect.

NP(N)(=O)NC(=O)c1ccc(F)cc1
inactive: all assays above

CC(C)(C)CC(C)(C)c1ccc(O)cc1
active: CP247 11.2 µM
inactive: all other assays above

CN(C)CCc1ccc(O)cc1
not listed: CP266
inactive: all other assays above

NCC(O)c1ccc(O)cc1 (configuration not stated)
not listed: CP266
inactive: all other assays above

CC1NCCOC1c1ccccc1 (configuration not stated)
inactive: all assays above

Oc1cccc2cccnc12
inactive: all assays above

CN1CCN(C(=O)O[C@H]2c3nccnc3C(=O)N2c2ccc(Cl)cn2)CC1
inactive: all assays above

C#CCOC(C(=O)OCCN(C)C)(c1ccccc1)c1ccccc1
not listed: CP335
inactive: all other assays above

CCOC(=O)C1(c2ccccc2)CCN(CCC(C#N)(c2ccccc2)c2ccccc2)CC1
active: CP238 3.16 µM | CP247 4.47 µM | CP250 3.55 µM | CP252 3.55 µM | CP256 1.58 µM | CP260 3.55 µM | CP262 5.36 µM | CP265 2.51 µM | CP266 6.01 µM | CP268 3.79 µM | CP269 4.26 µM | CP286 2.82 µM | CP291 4.26 µM | CP297 5.36 µM | CP305 4.78 µM | CP315 4.78 µM | CP325 4.26 µM | CP329 3.79 µM | CP335 3.38 µM | DFO2036 2.82 µM

NCCc1cc(O)c(O)cc1O
inactive: all assays above

Cc1ncc(CNC(=O)N(CCCl)N=O)c(N)n1
inactive: all assays above

CC[N+]1(C)CCCC(OC(=O)C(O)(c2ccccc2)c2ccccc2)C1 (configuration not stated)
inactive: all assays above

NN=C(N)N
inactive: all assays above

CC(=O)Nc1cc([As](=O)(O)O)ccc1O
inactive: all assays above

Clc1ccc(COC(Cn2ccnc2)c2ccc(Cl)cc2Cl)cc1 (configuration not stated)
active: CP238 6.31 µM | CP247 3.16 µM | CP250 5.01 µM | CP252 3.98 µM | CP256 7.08 µM | CP260 2.51 µM | CP262 4.78 µM | CP265 2.51 µM | CP268 15.1 µM | CP269 4.78 µM | CP286 3.98 µM | CP291 7.57 µM | CP297 3.79 µM | CP305 13.5 µM | CP315 15.1 µM | CP325 9.53 µM | CP329 10.7 µM | CP335 4.26 µM | DFO2036 2.51 µM

Nc1ccncc1
inactive: all assays above

O=C(NC(O)C(Cl)(Cl)Cl)NC(O)C(Cl)(Cl)Cl (configuration not stated)
inactive: all assays above

OCCOc1ccccc1
inactive: all assays above

Cn1c(CCCC(=O)O)nc2cc(N(CCCl)CCCl)ccc21
inactive: all assays above

COc1ccc(C(CN(C)C)C2(O)CCCCC2)cc1 (configuration not stated)
not listed: CP265 | CP266 | CP297 | CP325 | CP335
inactive: all other assays above

CC(=O)[C@H]1CC[C@H]2[C@@H]3CC[C@H]4C[C@H](O)CC[C@]4(C)[C@H]3C(=O)C[C@]12C
inactive: all assays above

CCC(COC(=O)c1cc(OC)c(OC)c(OC)c1)(c1ccccc1)N(C)C (configuration not stated)
inactive: all assays above

Oc1ccccc1-c1ccccc1
inactive: all assays above

CC[C@@H](CO)NC(=O)[C@@H]1C=C2c3cccc4[nH]cc(c34)C[C@H]2N(C)C1
not listed: CP335
inactive: all other assays above

CC(C)CC(N(C)C)C1(c2ccc(Cl)cc2)CCC1 (configuration not stated)
inactive: all assays above

CCOP(=S)(OCC)Oc1cc(C)nc(C(C)C)n1
inactive: all assays above

CC(C)(N)Cc1ccc(Cl)cc1
not listed: CP265 | CP268 | CP297 | CP305 | CP329 | CP335
inactive: all other assays above

Clc1cccc(N2CCNCC2)c1
not listed: CP297 | CP335
inactive: all other assays above
